Results as given in the supplement of paper PMC3334620.
In all, about 33,000 sequences were measured (“E-score (-0.5 to 0.5)”: median about -0.015, highest 2% from about 0.3 on). The entries come from a sample that favours the highest values as a whole.

Target: T1, Abf1 (UniProt P14164)
T1 sequence: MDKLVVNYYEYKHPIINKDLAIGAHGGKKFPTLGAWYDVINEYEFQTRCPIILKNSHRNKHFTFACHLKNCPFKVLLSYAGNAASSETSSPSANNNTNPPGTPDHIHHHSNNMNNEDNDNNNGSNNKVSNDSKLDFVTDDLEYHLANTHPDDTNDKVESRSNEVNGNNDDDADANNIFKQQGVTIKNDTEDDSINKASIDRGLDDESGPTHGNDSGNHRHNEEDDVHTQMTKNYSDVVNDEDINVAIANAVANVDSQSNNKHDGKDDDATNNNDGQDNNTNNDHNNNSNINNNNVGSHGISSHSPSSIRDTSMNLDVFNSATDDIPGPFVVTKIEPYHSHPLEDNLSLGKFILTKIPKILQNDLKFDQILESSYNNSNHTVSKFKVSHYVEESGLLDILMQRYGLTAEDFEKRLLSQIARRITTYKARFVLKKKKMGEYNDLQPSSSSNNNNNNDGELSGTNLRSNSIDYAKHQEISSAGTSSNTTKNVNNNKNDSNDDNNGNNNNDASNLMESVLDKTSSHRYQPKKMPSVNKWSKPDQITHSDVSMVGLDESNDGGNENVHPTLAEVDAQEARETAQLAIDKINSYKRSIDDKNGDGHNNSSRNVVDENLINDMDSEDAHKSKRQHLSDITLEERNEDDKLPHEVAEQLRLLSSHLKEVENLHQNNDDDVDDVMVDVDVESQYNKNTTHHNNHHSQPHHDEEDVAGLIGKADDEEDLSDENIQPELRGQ
Test: PBM E-score (8-mer binding enrichment) (E-score (-0.5 to 0.5)); higher = stronger / more preferred TF binding
Settings: protein concentration: 200 nM; construct: GST-full length
In short: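 Detection of bound protein used fluorescent anti-GST, with scans normalised by masliner. The proteins were GST-tagged yeast transcription factors applied at about 100-200 nM to universal all-10-mer Agilent arrays made double-stranded by primer extension. Each ungapped eight-base word, pooled with its reverse complement, was scored with an E-score from the Universal PBM Analysis Suite.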

Compared with CGTGGGAG, CAAATCCC is lower in “PBM E-score” value: 0.0501 for the first, -0.184 for the second.

Going from GCGTCGTA to ACGTCGTA, the “PBM E-score” value falls from 0.418 to 0.228.

First: TCGTCTAA
Second: TCGTCGAA
The “PBM E-score” value of the first is lower: 0.298 for the first, 0.355 for the second.

Compared with GCGTCGCA, TCGTCGCA is higher in “PBM E-score” value: -0.0267 for the first, 0.322 for the second.

First: GCGTCGAA
Second: ACGTCGAA
The “PBM E-score” value of the first is lower: 0.0222 for the first, 0.163 for the second.

Going from CCGTCGCA to ACGTCTAA, the “PBM E-score” value falls from 0.282 to 0.196.

Going from CCGTCTAA to CCGTCGTA, the “PBM E-score” value rises from 0.266 to 0.282.

First: CCGCCATA
Second: GGGTTACC
The “PBM E-score” value of the first is lower: -0.072 for the first, -0.0518 for the second.

First: CAGACCAA
Second: GCCCAAAA
The “PBM E-score” value of the first is lower: -0.132 for the first, -0.114 for the second.

Compared with AAATGGAG, AGGCTCTA is lower in “PBM E-score” value: 0.0525 for the first, -0.247 for the second.

First: CATGACAA
Second: GATGACAC
The “PBM E-score” value of the first is lower: 0.238 for the first, 0.337 for the second.

Compared with AATGACAG, TATGACAA is higher in “PBM E-score” value: 0.16 for the first, 0.27 for the second.

Compared with AATGACAA, AATGACCT is lower in “PBM E-score” value: 0.397 for the first, 0.223 for the second.

Going from AATGACTA to AATGACAC, the “PBM E-score” value rises from 0.222 to 0.227.

Compared with CATGACAC, AATGACAT is higher in “PBM E-score” value: 0.218 for the first, 0.39 for the second.

Going from AATGACCA to GATGACAA, the “PBM E-score” value rises from 0.256 to 0.369.

Going from CGAGGATA to GATGGGCA, the “PBM E-score” value falls from 0.0582 to -0.0389.

First: CTCATCAA
Second: GCCCTCTA
The “PBM E-score” value of the first is higher: 0.192 for the first, -0.224 for the second.

Going from CCACTCTC to GACGATTA, the “PBM E-score” value rises from -0.22 to 0.31.

First: AACGATTA
Second: CACGATAA
The “PBM E-score” value of the first is lower: 0.172 for the first, 0.296 for the second.

Compared with CACGATTA, GACGATAA is higher in “PBM E-score” value: 0.247 for the first, 0.363 for the second.

Compared with TACGATAA, GACCAAAA is higher in “PBM E-score” value: 0.179 for the first, 0.183 for the second.

First: AAACCGAC
Second: CGCACCAA
The “PBM E-score” value of the first is higher: -0.0139 for the first, -0.0891 for the second.

Going from TCACGCCA to GTGATAAC, the “PBM E-score” value rises from 0.113 to 0.371.

First: AAGATAAC
Second: GCGATAAC
The “PBM E-score” value of the first is higher: 0.171 for the first, 0.158 for the second.

Compared with CTGATAAA, ATGATAAC is higher in “PBM E-score” value: 0.112 for the first, 0.339 for the second.

Compared with GAGATAAC, ATGATAGA is lower in “PBM E-score” value: 0.138 for the first, 0.103 for the second.

Going from CTGATAAC to ATGATAAA, the “PBM E-score” value rises from 0.167 to 0.406.

Compared with AAGATAAA, TTGATAAA is higher in “PBM E-score” value: 0.132 for the first, 0.23 for the second.

Going from GTGATAAA to CCGGTTCC, the “PBM E-score” value falls from 0.412 to -0.286.

Going from CCCATTTA to AAAGGCAG, the “PBM E-score” value rises from -0.0213 to 0.17.

Compared with AAAGCTAG, ATAATAAA is higher in “PBM E-score” value: -0.236 for the first, 0.2 for the second.

Compared with ATGATAAG, GTGATACA is higher in “PBM E-score” value: 0.291 for the first, 0.311 for the second.

First: AAGATAAT
Second: ATGATAAT
The “PBM E-score” value of the first is lower: 0.0926 for the first, 0.377 for the second.

First: GTAATAAC
Second: GAGATACA
The “PBM E-score” value of the first is lower: 0.124 for the first, 0.146 for the second.

Compared with GTAATAAA, CTGATACA is lower in “PBM E-score” value: 0.313 for the first, 0.0567 for the second.

Compared with CACTTTGC, CTGACACC is lower in “PBM E-score” value: 0.137 for the first, -0.0573 for the second.

First: GGTTGGAA
Second: AACTAGAG
The “PBM E-score” value of the first is lower: -0.166 for the first, -0.159 for the second.

Compared with ATACAGTG, AGAGAAGA is higher in “PBM E-score” value: 0.011 for the first, 0.0299 for the second.

First: CCACCAGC
Second: ATCGTTTA
The “PBM E-score” value of the first is lower: 0.0706 for the first, 0.321 for the second.

Going from ATCGTTTC to AGCGTTTG, the “PBM E-score” value falls from 0.325 to -0.116.

Compared with ATCGTTCC, AACGTTTA is lower in “PBM E-score” value: 0.068 for the first, -0.0328 for the second.

First: ACCGTTTG
Second: CTCGTTTA
The “PBM E-score” value of the first is higher: 0.103 for the first, 0.0984 for the second.

Going from ATCGTTTG to CTCGTTTC, the “PBM E-score” value falls from 0.298 to 0.129.

Compared with GCCGTTTA, AGCGTTTA is lower in “PBM E-score” value: 0.102 for the first, -0.153 for the second.

Compared with GTCGTTTA, CAGCTCCA is lower in “PBM E-score” value: 0.298 for the first, -0.238 for the second.

First: CGATACAG
Second: ACTTTGTA
The “PBM E-score” value of the first is lower: -0.0796 for the first, 0.0728 for the second.

First: ATTAGATC
Second: ATGCAGCG
The “PBM E-score” value of the first is higher: -0.00144 for the first, -0.174 for the second.

Going from GCGGGAGC to ATCGTTGA, the “PBM E-score” value rises from -0.288 to 0.208.

Going from GTCGTTGA to CTCGTTGA, the “PBM E-score” value falls from 0.327 to 0.0588.

Going from AGCTCGTA to GCGCAACA, the “PBM E-score” value falls from 0.149 to -0.123.

Compared with AAAGAGTG, ATTATGCG is higher in “PBM E-score” value: -0.101 for the first, 0.303 for the second.

Compared with ATTATGCA, ATTATGCC is higher in “PBM E-score” value: -0.114 for the first, 0.0573 for the second.

First: ATCATGTA
Second: CTTATGTC
The “PBM E-score” value of the first is higher: 0.208 for the first, 0.00318 for the second.

Compared with ATTATGTC, ATCATGTC is higher in “PBM E-score” value: 0.303 for the first, 0.356 for the second.

Going from CTCATGTC to ATTATGTA, the “PBM E-score” value rises from 0.0937 to 0.239.

First: AGCCGGTA
Second: CTGGCACA
The “PBM E-score” value of the first is lower: -0.013 for the first, 0.00341 for the second.

First: GATCCAAA
Second: AGTGTTTG
The “PBM E-score” value of the first is higher: 0.111 for the first, -0.0678 for the second.

Compared with TCGATAAA, ACGATAAT is higher in “PBM E-score” value: 0.207 for the first, 0.303 for the second.

Going from GCGATAAA to ACGATAAA, the “PBM E-score” value rises from 0.241 to 0.352.

Compared with ACGATAAC, ACGATAAG is higher in “PBM E-score” value: 0.224 for the first, 0.243 for the second.

Compared with CAGACTCA, GGGAACCA is lower in “PBM E-score” value: -0.218 for the first, -0.249 for the second.

First: CCGAACCA
Second: TCGTTTAA
The “PBM E-score” value of the first is lower: -0.231 for the first, 0.341 for the second.

First: ACGTTCAA
Second: CCGTTTAA
The “PBM E-score” value of the first is lower: 0.155 for the first, 0.266 for the second.

First: TCGTTCAA
Second: GCGTTCAA
The “PBM E-score” value of the first is higher: 0.357 for the first, -0.0872 for the second.

Compared with ACGTTTAA, TACACTAA is lower in “PBM E-score” value: 0.245 for the first, 0.114 for the second.

Going from TAAGACTA to CCAACAGG, the “PBM E-score” value falls from -0.0858 to -0.363.

Going from GAACTTAC to ACGGTATC, the “PBM E-score” value rises from 0.0577 to 0.182.

Going from AATTTATC to CGTTTATC, the “PBM E-score” value falls from 0.314 to 0.297.

Compared with CGTTTATA, AGTTTATC is lower in “PBM E-score” value: 0.196 for the first, 0.173 for the second.

First: AATTTATA
Second: CATTTATC
The “PBM E-score” value of the first is lower: 0.191 for the first, 0.222 for the second.

First: CCTCTGAG
Second: GATTGGGA
The “PBM E-score” value of the first is lower: -0.215 for the first, -0.197 for the second.

Going from AGTGGTTA to AAACGACG, the “PBM E-score” value rises from 0.0354 to 0.238.

First: CAACGACA
Second: TAACGACA
The “PBM E-score” value of the first is lower: 0.208 for the first, 0.31 for the second.

First: GAACGACA
Second: AAACGACA
The “PBM E-score” value of the first is lower: 0.296 for the first, 0.321 for the second.

First: AAACGACT
Second: GCTAAAGC
The “PBM E-score” value of the first is higher: 0.152 for the first, -0.16 for the second.

First: ACGCGGAT
Second: GAAACCAC
The “PBM E-score” value of the first is higher: -0.024 for the first, -0.124 for the second.

Going from AAGGGACC to ACCATAGA, the “PBM E-score” value falls from 0.0128 to -0.0622.

Going from ACTCGTGA to CCTCGTGA, the “PBM E-score” value rises from 0.162 to 0.363.

Going from CCTCGTGC to GGTCGTGA, the “PBM E-score” value rises from 0.00335 to 0.195.

First: CGTCGTGA
Second: GTTCGTGA
The “PBM E-score” value of the first is higher: 0.351 for the first, 0.254 for the second.

Going from ATTCGTGA to GCTCGTGA, the “PBM E-score” value falls from 0.15 to 0.0759.

Going from CTTCGTGA to CGTCGTGC, the “PBM E-score” value falls from 0.317 to 0.315.

Compared with AGTCGTGC, AGTCGTGA is higher in “PBM E-score” value: 0.0998 for the first, 0.249 for the second.

Going from GTGAAAAC to CACTTCGA, the “PBM E-score” value rises from 0.138 to 0.223.

Compared with ATACTGTA, GAAACTTC is higher in “PBM E-score” value: 0.0204 for the first, 0.0521 for the second.
